Screening data (PubChem BioAssay)
An excerpt weighted towards active compounds, which were near 2.9% of everything screened.
HEK293 viab: counter-screen for SNCA expression inhibitors: cell viability; HEK-293-SNCA-luc viability, GF-AFC fluorescence, 24 h; Potency, µM (highest dose often 57.1 µM), hits mostly cytotoxic; 150,000 compounds, 0.12% hits; AID 1671193; also: nearly all actives have a fitted effect of over 30% in size
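Cytotoxicity counterscreen: after 24 h compound treatment of genome-edited SNCA-luciferase HEK-293 cells, live-cell protease substrate GF-AFC read by fluorescence after 30 min; activity scaled between DMSO (0%) and medium-only (-100%), curves Hill-fitted.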
IP6K1 inh: blocks human inositol hexakisphosphate kinase 1; Q92551; 140,000 compounds, 0.81% hits; AID 1645851; activity change, % (series mostly up to about 58 µM); IP6K1 kinase, ADP-Glo luminescence, 2 h; hits give low values; in the data active = activity change below about -25%
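ADP-Glo luminescence measures ADP made by human IP6K1 during a 2 h RT reaction with ATP/IP6 (mix at 1.3 mM/130 uM); top library doses 57.5 and 19.1 uM final.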
SNCA expr inh: reduces expression of the alpha-synuclein gene; HEK-293 SNCA-luciferase knock-in, luminescence, 24 h; Potency, µM (titrated, usually from 57.2 µM), usual class: inhibitors; 140,000 compounds, 0.17% hits; also: nearly all actives have a fitted effect of over 45% in size
KDM5B inhibitor: inhibitors of human KDM5B histone demethylase; AID 1347165; 220,000 compounds, 2.6% hits; KDM5B demethylase, FDH-coupled NADH fluorescence (FDH is formaldehyde dehydrogenase); Potency, µM (doses to about 57.7 µM), actives largely listed as inhibitors; Q9UGL1; also: nearly all actives have a fitted effect of over 70% in size
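Coupled FDH/NAD⁺ fluorescence readout. KDM5BΔAP 200 nM final; compound titration, 10 min RT preincubation; substrate mix 12.5 µM H3K4me3, 25 µM 2-OG, 50 µM Fe(II), 100 µM ascorbate, 0.25 mM NAD⁺, 0.25 U/mL FDH; ΔRFU over 30 min.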
Hits are given with their value; n = inactive; u = inconclusive; x = not tested or not shown; [ ] = remark or other dose. Unless noted, calls follow the shape of the dose curve; as a rule, active = well fitted curve in the direction sought with a large enough effect; inconclusive = small, poorly fitted or top-dose-only effect, or another doubt; inactive = no such curve, though single readings can be large; an effect the other way counts as inactive or inconclusive.

SMILES | HEK293 viab | IP6K1 inh | SNCA expr inh | KDM5B inhibitor
O=C(c1ccc(Cl)s1)N1CCN(c2ncccn2)CC1 | x | x | x | n
O=C(CCc1ccccc1)NC1CCN(c2nnc3ccccn23)CC1 | n | n | n | 25µM
O=C(NC1CCc2nn(CC3CC3)c(=O)n2CC1)c1ccc[nH]c1=O (centres undefined) | n | n | n | 28µM
O=C1N(C2CCOCC2)CCCC12CCN(c1ccc(Cl)cn1)C2 (centres undefined) | n | n | n | 28.2µM
CN(C)C[C@@H]1CN(S(C)(=O)=O)C[C@H]1NC(=O)c1cc2ccccc2[nH]1 | n | n | n | 32µM
O=C(O)c1cccc2c1CCN2C(=O)Nc1ccc(F)cc1 | n | n | 0.89µM | n
O=C1N(Cc2ccccc2F)CCOC12CCN(Cc1ccccc1)CC2 | n | n | n | u
CCN(CC)C(CNC(=O)c1ccc(=O)n(CCOC)n1)c1ccccc1 (centres undefined) | x | x | x | n
O=C(O)Cc1c[nH]c2ccccc12 | x | x | x | n
Cc1ccc(C)c([S+](=O)([O-])c2nnn3c2nc(NCc2ccncc2)c2ccccc23)c1 | n | n | n | 89.1µM
COc1cc2c(cc1OC)C(C[C@H]1CN(C(=O)C(=O)O)CC[C@H]1CC(=O)O)=NCC2 | n | n | n | n
O=C(CN1Cc2nc(-c3cc4ccccc4o3)ccc2OCC1=O)N1CCCC1 | n | n | n | 28µM
Cc1ccsc1C(=O)NC1CCc2nn(CC3CC3)c(=O)n2CC1 (centres undefined) | n | n | n | n
CCCCn1c(N)c(N(C)C(=O)Cn2c(C)nc3ccccc32)c(=O)[nH]c1=O | x | x | x | n
O=C(c1ccc(Cl)cc1)N1CC2(CCN(Cc3ccncc3)C2)OCc2ccccc21 (centres undefined) | n | n | n | 40µM
CCOCC1(C)COc2ccc(C(=O)Nc3ccccn3)cc2N1 (centres undefined) | n | n | n | 31.6µM
O=C(C1CCCC1)N1CCN(c2nccc(Nc3ccccc3Cl)n2)CC1 | n | n | n | x
CCCc1noc(-c2ccn3c(CNC(=O)c4ccccn4)nnc3c2)n1 | n | n | n | u
O=C(Cc1ccccc1)N1CCCC2(C1)Nc1cccnc1NC2=NC1CCCC1 (centres undefined) | n | n | n | 28µM
O=C(NCCO)c1cccc(-c2cc(Nc3ccc(OC(F)(F)F)cc3)ncn2)c1 | n | n | x | x
CCOc1cc(-c2noc(-c3nnn4c3COC(c3ccc(F)cc3)C4)n2)ccc1OC (centres undefined) | n | n | n | 25µM
O=C(Nc1ccccc1F)c1ncoc1-c1cccc(Cl)c1 | x | x | x | n
CCC(=O)NCc1nnc2c(-c3nc(C(C)C)no3)cccn12 | n | n | n | u
CC(C)NC(=O)c1cc(Br)cn2ccnc12 | n | n | n | 40µM
COc1ccc(-c2ccc3nnc(CNC(=O)c4ccccc4F)n3n2)cc1 | n | n | n | 28.2µM
SMILES | HEK293 viab | IP6K1 inh | SNCA expr inh | KDM5B inhibitor
CCOc1nccn2c(-c3ccc(CNC(=O)Cn4cnnn4)cc3)cnc12 | n | n | n | 39.8µM
COC(=O)N1CCN(c2nc3ncccc3o2)CC1 | n | n | n | u
COc1ccc(Cl)cc1-c1ccc2c(n1)CN(CCOc1ccccc1)C(=O)CO2 | n | n | n | u
O=c1c2nc(-c3ccc(F)cc3)ccc2ncn1Cc1ccccn1 | n | n | n | 32µM
Cc1ccc2c(C(=O)O)cc(NC(=O)C3CCC3)cc2n1 | n | n | n | 22.4µM
Cn1cnc(S(=O)(=O)NCC2Cn3cccc3CN2Cc2ccccc2)c1 (centres undefined) | n | n | n | 28µM
Cc1noc(C)c1C(=O)N[C@@H]1CN(c2ncccn2)C[C@H]1CN(C)C | n | n | n | 32µM
O=C(Cn1ccn2nc(-c3ccccc3)c(CO)c2c1=O)NCCc1ccc(Cl)cc1 | n | n | n | 28.2µM
CN(Cc1ccccc1)C(=O)c1ccc(OCc2ccccc2)cc1 | x | x | x | n
O=C(Nc1ccc(N2CCOCC2)cc1)C1(CCO)CCN(Cc2ccccc2)C1 (centres undefined) | n | n | n | n
CCN1CCN(CCNC(=O)c2cn3ccnc(-c4ccc(OC)cc4)c3n2)CC1 | n | n | n | 28µM
CN(C)c1ccc(-c2ccnc(N[C@H]3CO[C@H]4[C@@H]3OC[C@H]4OC(=O)NC3CCCCC3)n2)cc1 | n | n | n | 31.6µM
CCN(Cc1ccncc1)C(=O)CCC[C@@H]1[C@H]2CCCN3CCC[C@@H](CN1Cc1cccnc1)[C@@H]23 | n | n | n | 28µM
CC(C)n1nc(OC(C)(C)C(=O)NCCOc2ccccc2)c2cc(CN3CCOCC3)ccc21 | n | n | n | 28.2µM
COc1cccc(CNC(=O)N[C@@H]2CN(Cc3ccncc3)C[C@H]2CN(C)C)c1 | n | n | n | u
CN(CCc1ccccc1)CCN1CC2(CCN(c3ncccc3C#N)CC2)OC1=O | n | n | n | 32µM
CCC(C)S(=O)(=O)c1oc(-c2ccc(F)cc2)nc1S(=O)(=O)c1ccc(F)cc1 (centres undefined) | 28µM | n | u | u
ClC(Cl)(Cl)C1c2ccccc2Nc2ccccc21 | x | x | x | n
COc1ccccc1CN1CCc2nc(C(=O)Nc3ccc(Cl)cc3)oc2CC1 | u | n | u | 35.5µM
CS(=O)(=O)N[C@H]1C[C@H]2C(=O)Nc3ccc(-c4cccs4)cc3C(=O)N2C1 | n | n | n | 39.8µM
CC1(CNc2ccccc2)COc2ccc(C(=O)NCc3cccnc3)cc2N1 (centres undefined) | n | n | n | n
O=C(Nc1ccccc1)c1cnc2n1CCN(Cc1ccc3[nH]ccc3c1)CC2 | n | n | n | n
COc1cc(NC(=O)Cn2c(C)nc3c(sc4cccc(F)c43)c2=O)cc(OC)c1OC | x | x | x | n
COc1ccccc1-c1noc(CN2CCCc3c(C(=O)NC(C)C)cccc32)n1 | x | x | x | n
COc1ccc(NC(=O)Nc2cccc(-c3ccc(N4CCOCC4)nn3)c2)cc1F | n | n | 20µM | u
O=c1cc(N2CCOCC2)oc2c(-c3ccccc3F)nccc12 | u | n | n | u
CCN1C[C@H]2COc3cc(OC)ccc3[C@H]2N(C(=O)COc2ccccc2)CCC1=O | x | n | x | x
Cc1cccc(NC(=O)c2cc3n(n2)CC(c2ccc(Cl)cc2)OC3)c1 (centres undefined) | n | n | n | u
COc1ccccc1N1CCN(S(=O)(=O)c2c(C)sc3ncn(CC(=O)Nc4ccc(C(F)(F)F)cc4)c(=O)c23)CC1 | n | n | n | n
CCc1nc(CN2CC[C@@H](c3ccc4c(c3)OCO4)[C@H](O)C2)c(C)[nH]1 | n | n | n | 25µM
